In a collection of fitness landscapes (doi:10.1126/science.1257360):
The full ranking holds about 140,000 sequences; the median of “enrichment ratio after two sorts for PhoP signalling” is about 0, and the highest 2% start at about 11. The full list was thinned out, with the highest values kept by preference.

B1: PhoQ; a variant is named by its letters at X, in order, P23837 (parent)
chain: MKKLLRLFFPLSLRVRFLLATAAVVLVLSLAYGMVALIGYSVSFDKTTFRLLRGESNLFYTLAKWENNKLHVELPENIDKQSPTMTLIYDENGQLLWAQRDVPWLMKMIQPDWLKSNGFHEIEADVNDTSLLLSGDHSIQQQLQEVREDDDDAEMTHSVAVNVYPATSRMPKLTIVVVDTIPVELKSSYMVWSWFIYVLSANLLLVIPLLWVAAWWSLRPIEALAKEVRELEEHNRELLNPATTRELTSLVRNLNRLLKSERERYDKYRTTLTDLTHSLKTPLXXLQXXLRSLRSEKMSVSDAEPVMLEQISRISQQIGYYLHRASMRGGTLLSRELHPVAPLLDNLTSALNKVYQRKGVNISLDISPEISFVGEQNDFVEVMGNVLDNACKYCLEFVEISARQTDEHLYIVVEDDGPGIPLSKREVIFDRGQRVDTLRPGQGVGLAVAREITEQYEGKIVAGESMLGGARMEVIFGRQHSAPKDE

Variants of: B1
Assay: enrichment ratio after two sorts for PhoP signalling (ratio (wild type AVST 3.29)); higher = more functional
Settings: with PhoP (E. coli)

Variant | enrichment ratio
PTGD | ≤ 0.25
HQVK | ≤ 0.25
VNRG | ≤ 0.25
GRVA | ≤ 0.25
FSSR | ≤ 0.25
SFVK | ≤ 0.25
IYPH | ≤ 0.25
WNMY | ≤ 0.25
WIMS | ≤ 0.25
MEMF | 0.449
TTMS | 26.8
TKMF | 11.5
PTMF | ≤ 0.25
YTMS | ≤ 0.25
GTYD | ≤ 0.25
SAKT | ≤ 0.25
FGAP | ≤ 0.25
FCVG | ≤ 0.25
RGTF | ≤ 0.25
TISV | 12.8
WISV | ≤ 0.25
RISV | ≤ 0.25
AISV | 15.9
ADSV | 4.14

Variant | enrichment ratio
VHSV | ≤ 0.25
IHWP | ≤ 0.25
WMPW | ≤ 0.25
DDPW | ≤ 0.25
WIPR | ≤ 0.25
GRSL | ≤ 0.25
TCMA | 15.5
TCWV | 2.38
TCMD | ≤ 0.25
TCIV | ≤ 0.25
KCMA | ≤ 0.25
HCMH | ≤ 0.25
TCMS | 10.9
TCMV | 14.6
KCMH | ≤ 0.25
FCMA | 5.8
TCMH | 15.1
TCMI | 15
FRCS | ≤ 0.25
HLCG | ≤ 0.25
TQVV | 4.23
LDFE | ≤ 0.25
SIYM | 0.397
FWIR | ≤ 0.25

Variant | enrichment ratio
LPTL | ≤ 0.25
AFEF | ≤ 0.25
SVVF | ≤ 0.25
FPHE | ≤ 0.25
VCTG | 0.404
TCIG | ≤ 0.25
KSNV | ≤ 0.25
FCMF | 0.805
TYMF | ≤ 0.25
KCNV | ≤ 0.25
TCNV | 16.2
TCMG | 11.4
KCTG | ≤ 0.25
TCVG | ≤ 0.25
TCMF | 26.2
TCTG | 20
IPQW | ≤ 0.25
TEEP | ≤ 0.25
KVAI | ≤ 0.25
VSKE | ≤ 0.25
LVPE | ≤ 0.25
KFTM | ≤ 0.25
VECA | 3.45
FAFY | ≤ 0.25

Variant | enrichment ratio
SNSG | 10.7
GRCQ | ≤ 0.25
DDFY | ≤ 0.25
TGSW | ≤ 0.25
RFSN | 0.949
TCVC | ≤ 0.25
TCHQ | 23.4
TCWG | ≤ 0.25
TCGG | 21.5
TCHP | ≤ 0.25
TCFK | ≤ 0.25
WFIY | ≤ 0.25
HKKD | ≤ 0.25
VKAH | ≤ 0.25
AFQW | ≤ 0.25
SKSF | ≤ 0.25
SKPM | ≤ 0.25
SKIC | 30.5
SKSM | 14
SKRC | ≤ 0.25
SKIM | 20.9
HKSM | ≤ 0.25
SKAM | 28
SKFC | ≤ 0.25

Variant | enrichment ratio
SKGM | ≤ 0.25
SKSK | ≤ 0.25
SKRM | ≤ 0.25
AFGE | ≤ 0.25
KDQH | ≤ 0.25
EESA | ≤ 0.25
NRWG | ≤ 0.25
FGTG | ≤ 0.25
MKMF | ≤ 0.25
TNYM | 1.85
ANGW | 11.4
AVGD | ≤ 0.25
VHGW | ≤ 0.25
ANHW | ≤ 0.25
AGGW | 0.253
AVGW | 12.2
AHGW | ≤ 0.25
NVGW | ≤ 0.25
AIGW | 11.4
RGVW | ≤ 0.25
GKNA | ≤ 0.25
CIQI | ≤ 0.25
VWKV | ≤ 0.25
QAIG | ≤ 0.25

Variant | enrichment ratio
WRVK | ≤ 0.25
MGMW | ≤ 0.25
MGMY | ≤ 0.25
MGWG | 0.67
MGME | 13
MGTG | ≤ 0.25
MGMG | 42.5
LMNI | ≤ 0.25
ASSL | 11.7
QSSL | 9.11
TSSL | 13.7
SSSL | 12.5
SDSL | 0.277
VRSL | ≤ 0.25
FSSL | ≤ 0.25
KSSL | ≤ 0.25
NSSL | ≤ 0.25
SYTR | ≤ 0.25
VVCY | ≤ 0.25
GKAF | ≤ 0.25
SEVA | 10.3
SEVC | 9.44
SCVR | 1.05
SEFA | 1.84

Variant | enrichment ratio
SEVI | 12.2
SLVI | 2.14
SLVR | 0.339
SEVR | 12.1
SEVG | 25.6
SEFE | 4.76
SEFG | 15.8
SEGG | 9.05
RKKT | ≤ 0.25
SLWN | ≤ 0.25
RRRI | ≤ 0.25
PERI | ≤ 0.25
FFGE | ≤ 0.25
YKRH | ≤ 0.25
VSRE | ≤ 0.25
VRMG | ≤ 0.25
HGFC | ≤ 0.25
SEMI | 17.1
SEMQ | 8.89
SPWG | ≤ 0.25
SLVS | 1.29
SEMD | 1.79
SQWG | ≤ 0.25
SEWG | 17.3

Variant | enrichment ratio
SEVS | 20.4
SCVS | 3.13
SEMS | 14.3
SEMK | 7.11
SEMN | 4.75
HDQV | ≤ 0.25
HCLM | ≤ 0.25
NDAA | ≤ 0.25
NRLG | ≤ 0.25
NMCH | ≤ 0.25
HTPK | ≤ 0.25
PDYQ | ≤ 0.25
ANWA | ≤ 0.25
HDKT | ≤ 0.25
SAHC | ≤ 0.25
SEGS | 4.52
SEVK | 12.3
SEKK | ≤ 0.25
SEMG | 21.5
SEEG | 2.48
SLVK | 1.38
EACH | 2.01
FYVQ | ≤ 0.25
GYNI | ≤ 0.25

Variant | enrichment ratio
LYDQ | ≤ 0.25
FPLV | ≤ 0.25
FGLT | 9.94
FGLV | 11.7
FGLS | 8.38
FGLA | 12.2
QGLV | 7.45
HKVW | ≤ 0.25
VDRE | ≤ 0.25
EAAG | ≤ 0.25
TSSY | 14.6
KSSY | ≤ 0.25
FSSY | 0.259
CSSY | 17.5
CVSY | ≤ 0.25
NSSY | ≤ 0.25
KMIV | ≤ 0.25
IVGD | ≤ 0.25
TDFN | ≤ 0.25
VLSM | 0.436
AKSM | 15.5
MNSM | 9.22
TNSM | 23.5
CLSM | 22.7

Variant | enrichment ratio
LNSM | 0.463
ADSM | ≤ 0.25
CLSF | 10.1
AHSM | 4.11
SLSM | 8.94
PLSM | ≤ 0.25
TLSM | 25.5
IDFI | ≤ 0.25
NPDM | ≤ 0.25
PIRV | ≤ 0.25
EGSN | ≤ 0.25
PKCK | ≤ 0.25
RLKF | ≤ 0.25
AIND | ≤ 0.25
GVLN | 10.1
ALSM | 17
AISM | 15.9
AVSM | 11.3
ARSM | 4.49
KMSM | ≤ 0.25
AMSM | 15.1
KKSM | ≤ 0.25
WISM | ≤ 0.25
NMSM | ≤ 0.25

Variant | enrichment ratio
AQSM | 10.4
AVSF | 9.87
DRSF | ≤ 0.25
HYGV | ≤ 0.25
IFME | ≤ 0.25
FRHK | ≤ 0.25
PAGH | ≤ 0.25
QFCS | ≤ 0.25
SPYV | ≤ 0.25
WPGT | ≤ 0.25
YLNI | ≤ 0.25
PLSF | ≤ 0.25
TISM | 27.4
ANSF | 5.47
ALSF | 12.1
RISM | ≤ 0.25
ALHF | ≤ 0.25
ANSM | 16.6
NISM | 0.899
EYYP | ≤ 0.25
PMHD | ≤ 0.25
APSK | ≤ 0.25
YWYS | ≤ 0.25
KTMK | ≤ 0.25

Variant | enrichment ratio
RNCC | ≤ 0.25
QPSQ | ≤ 0.25
QASK | ≤ 0.25
KASQ | ≤ 0.25
QSSQ | 11.3
KSSQ | ≤ 0.25
TSSQ | 11.8
FSSQ | ≤ 0.25
TPSQ | ≤ 0.25
QASQ | 23.3
LWCS | ≤ 0.25
KPGV | ≤ 0.25
FAWD | ≤ 0.25
LEFH | ≤ 0.25
ELWP | ≤ 0.25
MRDF | ≤ 0.25
TCQR | 4.53
MQCC | 11.8
MILH | 0.967
MQCI | 1.41
MQTH | ≤ 0.25
MICH | 2.87
MICC | 29.6
IQVR | ≤ 0.25

Variant | enrichment ratio
NDHA | ≤ 0.25
MDME | ≤ 0.25
RVHQ | ≤ 0.25
NHNI | ≤ 0.25
THNI | 14.1
NHNL | ≤ 0.25
YHNL | ≤ 0.25
THNL | 12.7
SHNI | 8.22
YPKW | ≤ 0.25
AGAF | 3.66
TPRL | ≤ 0.25
AHGI | ≤ 0.25
GHGI | ≤ 0.25
GNGI | ≤ 0.25
AGGI | 12.9
AGFP | ≤ 0.25
AIGI | 11.8
VHGI | ≤ 0.25
YTGI | ≤ 0.25
MTGI | 11.7
ANHA | ≤ 0.25
ANGI | 22.1
MTGD | ≤ 0.25
